We go through 13 molecules from PubChem BioAssay (NCATS).

For assay [1], the target named is Nuclear receptor subfamily 1 group I member 2 (Rattus norvegicus) (UniProt Q9R1A7). Briefly: qHTS assay for small molecule activators of the rat pregnane X receptor (rPXR) signaling pathway (AID 651751; call rule not given here; further: 0% is about no effect). Particulars: rPXR reporter cells, luciferase (One-Glo), 24 h.
The nature of assay [2]: qHTS assay for small molecule activators of the human pregnane X receptor (PXR) signaling pathway (AID 720659; call rule not given here; further: 0% is about no effect). Particulars: DPX-2 HepG2 CYP3A4-luciferase, 24 h; series mostly up to 92.3 µM. (In general: qHTS replaces the single test concentration by a dilution series.)
Assay [3] can be described thus: qHTS assay to identify inhibitors of the type 1 interferon - major histocompatibility complex class I in skeletal muscle: Counter screen cell viability and HiBit confirmation (AID 1347412). Further: potency means the concentration at half of the fitted maximal effect; nearly all actives have a fitted effect of over 60% in size. Conditions: iHSKM muscle cells + IFN-b, HiBiT or CellTiter-Glo, 24 h; Potency: HiBiT; Viability, at 45.9 µM (top of the series). The procedure, abridged: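 Luminescence read-out: Nano-Glo HiBiT lytic signal from C-terminally HiBiT-tagged HLA-B in CRISPR-edited human myoblasts, plus CellTiter Glo ATP as viability counter screen. IFN-beta 4.0 ng/ml; 24 hrs treatment at 37 C, 5% CO2.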

The next assay deals with astro. In words: Drug repurposing screens with cells derived from glioblastoma tumor samples (AID 1345199). Further: nearly all actives have a fitted effect of over 40% in size. Further: potency means the concentration at half of the fitted maximal effect. On activity, negative = cell killing: on the % scale 0 is the no-effect control and ±100 the full control effect. Particulars: viability, ATP luminescence, 48 h; series mostly up to 45.9 µM. An outline of the steps: (§1)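 Primary testing used CD133+ neurospheres from four GBM patients, seven concentrations, 48 h exposure and ATP-based viability; confirmation added three slower-growing patient lines.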

Assay in assay [4]: as above
Conditions: GBM patient neurospheres viability, ATP luminescence, 48 h. The procedure, abridged: as §1

[5] abbreviates: at 45.9 µM (top of the series), tumour line B.
[6] abbreviates: at 45.9 µM (top of the series), tumour line D.

SMILES strings stand for the structures. Unmarked numbers belong to inactive results. Results filed as inconclusive are left out. Activity calls are given as the source filed them. Unless noted, the call rests on the fitted dose curve; in most records, active means well fitted curve in the direction sought with a large enough effect; inconclusive means small, poorly fitted or top-dose-only effect, or another doubt; inactive means no such curve, though single readings can be large; an effect the other way counts as inactive or inconclusive.

Chain of Nuclear receptor subfamily 1 group I member 2 (Rattus norvegicus) (Q9R1A7 whole entry, looked up): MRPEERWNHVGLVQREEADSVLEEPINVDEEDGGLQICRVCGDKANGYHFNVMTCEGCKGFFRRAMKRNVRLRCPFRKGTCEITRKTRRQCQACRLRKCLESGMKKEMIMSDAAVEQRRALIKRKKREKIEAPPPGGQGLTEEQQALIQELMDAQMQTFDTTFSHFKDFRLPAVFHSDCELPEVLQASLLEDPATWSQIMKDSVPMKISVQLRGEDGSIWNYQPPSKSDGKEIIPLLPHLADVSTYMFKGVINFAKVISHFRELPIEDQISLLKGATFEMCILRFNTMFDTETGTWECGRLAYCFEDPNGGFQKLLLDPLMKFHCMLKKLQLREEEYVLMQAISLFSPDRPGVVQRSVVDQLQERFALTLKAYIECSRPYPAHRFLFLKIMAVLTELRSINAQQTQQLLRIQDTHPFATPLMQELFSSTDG

On to `COc1ccc2c(c1OC)C(=O)OC2C1c2cc3c(cc2CCN1C)OCO3` (stereo not given), for which, in assay [1], the max response is 3.69%.

As to `CC[C@H](C)[C@H]1O[C@]2(C=C[C@@H]1C)C[C@@H]1C[C@@H](C/C=C(\C)[C@@H](O[C@H]3C[C@H](OC)[C@@H](O[C@H]4C[C@H](OC)[C@@H](O)[C@H](C)O4)[C@H](C)O3)[C@@H](C)/C=C/C=C3\CO[C@@H]4[C@H](O)C(C)=C[C@@H](C(=O)O1)[C@]34O)O2`, the molecule was called inactive in assay [2].

On to `CNc1ccc2oc(C[C@H]3O[C@@]4(CC[C@H]3C)O[C@H]([C@H](C)C(=O)c3ccc[nH]3)[C@H](C)C[C@H]4C)nc2c1C(=O)O`, for which, in assay [3], the Potency is 2490 nM (active).

As to `COC(COC(N)=O)C1=C(N2CC2)C(=O)C(C)=C(N2CC2)C1=O` (stereo not given), in the assay with astro, the Potency was 2240 nM (active).

Regarding `C[C@@H]1O[C@@H](O[C@H]2C[C@@H](O)[C@]3(CO)[C@@H]4C(CC[C@]3(O)C2)[C@@]2(O)CC[C@H]([C@@H]3COC(=O)C3)[C@@]2(C)C[C@H]4O)[C@H](O)[C@H](O)[C@H]1O` (stereo not given in full), the Potency in assay [3] is 557 nM (active).

As for `[Cl-].[Cl-].[Hg+2]`, in the assay with astro, the Potency is 7940 nM (active).

As for `NNC(N)=O`, in assay [1], the max response is 4.4%. Besides, the result in assay [2] was inactive.

Regarding `CCC/C=C/C=C/C(=O)O[C@H]1/C(=C/C(=O)OC)C[C@H]2C[C@H]([C@@H](C)O)OC(=O)C[C@H](O)C[C@@H]3C[C@H](OC(C)=O)C(C)(C)[C@](O)(C[C@@H]4C/C(=C/C(=O)OC)C[C@H](/C=C/C(C)(C)[C@]1(O)O2)O4)O3`, the activity, negative = cell killing was -7.48% in assay [4] (setting [5]) and -24.1% in assay [4] (setting [6]). Further, the Potency entry in the assay with astro is “inactive”.

Regarding `[H+].[H+].[Hg+2].[O-]B([O-])[O-].[c-]1ccccc1`, the Potency with astro was 2820 nM (active).

`C[C@@H]([C@H](O)c1ccccc1)N(C)C`: the activity, negative = cell killing in assay [4] (setting [5]) is -6.97%; in assay [4] (setting [6]) it was -5.32%. The Potency result with astro was “inactive”.

Take `Cc1c2ccncc2c(C)c2c1[nH]c1ccccc12`: in assay [3], the Potency is 15700 nM (active).

With `c1ccc(C2(N3CCCC3)CCCCC2)cc1`, the activity, negative = cell killing in assay [4] (at 46.1 µM (top of the series), tumour line C) is -27.4%. Moreover, the Potency in assay [4] (tumour line A) was 11200 nM (active). In addition, the Potency entry in the assay on astro is “inactive”.

In the case of `CC(=O)O[C@H]1C[C@H](O[C@H]2[C@@H](O)C[C@H](O[C@H]3[C@@H](O)C[C@H](OC4CC[C@@]5(C)[C@H](CC[C@@H]6[C@@H]5CC[C@]5(C)[C@@H](C7=CC(=O)OC7)CC[C@]65O)C4)O[C@@H]3C)O[C@@H]2C)O[C@H](C)[C@H]1O[C@@H]1O[C@H](CO)[C@@H](O)[C@H](O)[C@H]1O` (stereo not given in full), the Potency with astro was 251 nM (active).
